Most compounds without a hit are left out; they make up all but 3.6% or so of the library.
Mdm2-MdmX inh: disrupts the human Mdm2-MdmX interaction; 330,000 tested, 3% active; O15151+Q00987; SaOS-2 split-luciferase Mdm2/MdmX complementation, luminescence; AID 485346; inhibition, % at 8 µM;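 active = inhibition of at least 50% at 8 µM in the primary screen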
Target sequence (O15151 whole entry, looked up): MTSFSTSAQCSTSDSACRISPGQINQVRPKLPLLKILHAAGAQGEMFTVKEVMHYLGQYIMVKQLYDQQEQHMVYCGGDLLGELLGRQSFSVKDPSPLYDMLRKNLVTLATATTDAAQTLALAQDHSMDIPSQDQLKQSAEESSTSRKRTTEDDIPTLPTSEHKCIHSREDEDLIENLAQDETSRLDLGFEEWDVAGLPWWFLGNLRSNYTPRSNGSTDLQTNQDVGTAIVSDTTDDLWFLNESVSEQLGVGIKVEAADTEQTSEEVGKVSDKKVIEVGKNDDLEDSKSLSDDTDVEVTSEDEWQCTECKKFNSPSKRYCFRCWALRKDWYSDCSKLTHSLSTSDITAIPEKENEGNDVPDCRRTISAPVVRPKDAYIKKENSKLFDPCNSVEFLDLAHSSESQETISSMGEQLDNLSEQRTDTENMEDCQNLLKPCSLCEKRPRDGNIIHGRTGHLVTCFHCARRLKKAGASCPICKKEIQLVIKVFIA
Target sequence (Q00987 whole entry, looked up): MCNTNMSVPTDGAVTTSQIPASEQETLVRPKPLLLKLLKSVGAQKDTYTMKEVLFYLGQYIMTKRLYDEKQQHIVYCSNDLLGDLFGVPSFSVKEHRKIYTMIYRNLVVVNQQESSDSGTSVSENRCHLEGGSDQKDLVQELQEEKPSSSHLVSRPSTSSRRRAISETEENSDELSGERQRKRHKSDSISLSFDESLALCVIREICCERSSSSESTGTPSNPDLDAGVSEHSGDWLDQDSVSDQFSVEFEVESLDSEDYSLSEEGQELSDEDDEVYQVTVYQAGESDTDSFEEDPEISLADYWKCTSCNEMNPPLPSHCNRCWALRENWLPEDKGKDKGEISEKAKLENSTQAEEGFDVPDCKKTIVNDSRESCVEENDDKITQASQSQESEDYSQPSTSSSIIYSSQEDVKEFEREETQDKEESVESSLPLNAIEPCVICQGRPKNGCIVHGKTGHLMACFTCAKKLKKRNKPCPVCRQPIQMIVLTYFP
Peg3 promoter: inhibitors of Peg3 promoter; inhibition, % at 20 µM; 360,000 tested, 1.7% active; HeLa PEG-Prom luciferase reporter, luminescence, overnight;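 active = inhibition of at least 50% at 20 µM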
CF NFkB inh: inhibitors of cystic fibrosis induced NF-kB | KKLEB NF-kB-GFP reporter, PAF-induced, GFP fluorescence overnight | inhibition, % at 5 µM | 360,000 tested, 0.86% active;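 active = at least 50% inhibition at 5 µM, scaled per plate between neutral and stimulator controls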;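 also: PAF is a Pseudomonas aeruginosa culture filtrate used as stimulus; plate controls were PAF-stimulated DMSO wells for no effect and unstimulated DMSO wells for full effect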
HSP90 refold inh: inhibitors of HSP90 luciferase refolding in rabbit reticulocyte lysate | luciferase refolding luminescence, 3 h | inhibition, % at 5.6 µM | 290,000 tested, 0.91% active | AID 1789;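 active = inhibition above the screen-wide mean plus 3 SD, computed separately per campaign, cut at about 16% in these data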;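 also: 0% = DMSO wells and 100% = 60 µM geldanamycin wells; inhibitors lower the luminescence because luciferase stays unfolded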
KKLEB tox: CF airway cell cytotoxicity counter-screen; 360,000 tested, 0.36% active; KKLEB CF airway cells viability, ATPlite luminescence, overnight; active compounds read low; cells stimulated with P. aeruginosa culture filtrate; activity change (cytotoxicity), % at 5 µM; AID 602141;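 active = corrected activity change at or below -50% at 5 µM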
LGR2 inh: blocks bursicon-induced cAMP signaling via Drosophila LGR2 | HEK293 LGR2, CRE-luciferase, bursicon-stimulated, 4 h | inhibition, % at 9.99 µM | 380,000 tested, 0.35% active | AID 720647;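 active = drop in luminescence signal, shown as inhibition above about 50% in the replicate tests, limit read from the data, passing the limit was not always enough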;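 also: agonist challenge used bursicon conditioned medium at about half maximal strength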
Mdm2 MdmX conf: confirmation of human Mdm2/MdmX interaction inhibitors; AID 489028; inhibition, % at 8 µM; 10,000 tested, 55% active; Mdm2-MdmX binding, luminescent assay; shares compounds with Mdm2-MdmX inh; in the data active = inhibition above about 40%
FLuc counter: inhibits full-length luciferase, flagging false Mdm2/MdmX hits; shares compounds with Mdm2-MdmX inh; SaOS-2 full-length luciferase counterscreen, luminescence; inhibition, % at 8 µM; 6,200 tested, 77% active;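 active = mean inhibition at 8 µM reaching about 37%, which flags the compound as non-specific, limit read from the data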;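 also: p53-null SaOS-2 cells with luciferase driven by a doxycycline-inducible promoter; compound on cells about two nights before reading with doxycycline added after day one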
* = called active by the depositor; u = inconclusive; x = no result given; ! = not active in a repeat.

SMILES	Mdm2-MdmX inh	Peg3 promoter	CF NFkB inh	HSP90 refold inh	KKLEB tox	LGR2 inh	Mdm2 MdmX conf	FLuc counter
COC(=O)c1ccc2c(c1)C(C)(C)C(/C=C/c1ccc(OC)c(OC)c1OC)=[N+]2C	101*	107*	-15	5	-8	x	78*	51*
Cc1cc(N/N=C/c2cccc(Cl)c2)nc(-n2nc(C)cc2C)n1	64*	3	7	6	-3	-2	31	x
N/C(Cc1ccc([N+](=O)[O-])cc1)=N\OC(=O)c1ccc2ccccc2c1	88*	81*	16	1	-8	x	40	61*
CN(Cc1cc(Cl)cc(Cl)c1)CC(C(=O)c1ccccc1)c1ccccc1 (stereo not drawn)	x	26	8	x	-2	u	x	x
O=C(N/N=C/c1ccc([N+](=O)[O-])s1)c1ccncc1	30	-3	-2	0	-4	x	x	x
CC(C)(C)c1nn(-c2ccccc2)c2[nH]c(=O)c(CNCc3ccc4c(c3)OCO4)cc12	92*	30	-21	6	-14	x	80*	64*
Cc1cccc(/C=C2\Sc3ccc(C(=O)N4CCCCC4)cc3N(C)C2=O)c1	45	19	21	-3	-17	10	x	x
O=C(CN1CCCc2ccccc21)N/N=C/c1ccccc1O	77*	47	-10	-3	-5	26	63*	19
COc1ccc2sc(-c3ccc(SC)cc3)c(-c3ccc(O)cc3)c2c1	54*	32	18	x	-6	7	29	x
CCOc1ccccc1C1C2=C(COC2=O)Nc2cc3c(cc21)OCO3 (stereo not drawn)	69*	-5	54*	-4	-7	13	57*	65*
C/C=C/c1ccc([C@@H]2[C@@H](CO)N(C(C)=O)C23CN(C(=O)NC2CCCCC2)C3)cc1	x	x	x	x	x	6	x	x
CN1CCN(C(c2ccc(C(F)(F)F)cc2)c2cc(Cl)c3cccnc3c2O)CC1 (stereo not drawn)	86*	x	x	14	x	25	81*	25
CCc1nnc(NC(=O)CSc2nnc(-c3ccccc3O)o2)s1	38	-52	17	0	2	-20	x	x
COc1cc(OC)c(NC(=O)C(=O)CC(=O)c2ccc(C)cc2C)cc1Cl	51*	19	-10	5	8	13	29	81*
C=CCC[C@H](Cc1ccc(F)cc1)C(=O)OC[C@H](Cc1c[nH]c2ccccc12)NC(=O)[C@@H](CC=C)CC(=O)N[C@H](CO)Cc1ccccc1	85*	22	-8	x	8	19	29	x
N/C(=N\OC(=O)c1cccc(Cn2cc(C(F)(F)F)ccc2=O)c1)c1ccc(Cl)cc1	76*	28	-2	7	6	x	47*	83*
C[C@@H]1CN([C@H](C)CO)C(=O)CCCn2nncc2CO[C@@H]1CN(C)Cc1cccc(O)c1	x	x	x	x	x	11	x	x
N/C(=N\OC(=O)c1ccc(Cl)c([N+](=O)[O-])c1)c1ccccc1	65*	75*	-10	-1	0	x	29	x
N/C(Cc1ccccc1)=N\OC(=O)c1cccc2ccccc12	98*	78*	1	2	-1	-2	67*	57*
Cc1cc(N/N=C/c2ccccc2[N+](=O)[O-])nc(-n2nc(C)cc2C)n1	53*	7	11	-1	-1	-6	37	43*
CC1CNCCN1S(=O)(=O)c1cccc2cnccc12 (stereo not drawn)	55*!	-11	38	1	-9	18	25	x
COc1cccc(-c2ccc([C@H]3[C@@H](CO)N4C(=O)CN(C(=O)C5CCCC5)C[C@@H]34)cc2)c1	x	x	x	x	x	36	x	x
C[C@H](CO)N1C[C@H](C)[C@@H](CN(C)CC2CCCCC2)Oc2ccc(NC(=O)Nc3ccccc3)cc2CC1=O	x	x	x	x	x	17	x	x
O=C1C(=O)c2ccc(-c3ccccc3)cc2-c2ccccc21	84*	101*	102*	-2	-100*	x	100*	52*
COc1cc(CNC2CCCC2)cc(Cl)c1OCc1ccccc1Cl	52*	94*	11	4	-23	x	35	x
SMILES	Mdm2-MdmX inh	Peg3 promoter	CF NFkB inh	HSP90 refold inh	KKLEB tox	LGR2 inh	Mdm2 MdmX conf	FLuc counter
Cc1noc(C)c1NC(=O)N(C)C[C@@H]1Oc2ccc(NC(=O)Cn3cnnn3)cc2C(=O)N([C@H](C)CO)C[C@@H]1C	x	x	x	x	x	0	x	x
CCOC(=O)c1c(C)n(-c2ccc(C)cc2)c2ccc(OCC(O)CNCCCO)cc12 (stereo not drawn)	89*	105*	12	1	-15	u	17	x
C[C@H](CO)N1C[C@H](C)[C@@H](CN(C)C(=O)c2ccncc2)Oc2cc(C#CC3(O)CCCC3)ccc2S1(=O)=O	x	x	x	x	x	15	x	x
N#CC(C#N)=C1C=CC=CN1/C(=C\c1ccccc1)C(=O)c1cccs1	10	12	13	2	-26	-10	x	x
C[C@@H]1CN([C@H](C)CO)C(=O)Cc2cc(NS(=O)(=O)c3ccc(Cl)cc3)ccc2O[C@H]1CN(C)C(=O)Nc1cccc2ccccc12	x	x	x	x	x	21	x	x
CO[C@H]1CN(C)C(=O)c2ccc(NC(=O)c3ccccc3)cc2OC[C@H](C)N(CC2CC2)C[C@@H]1C	x	x	x	x	x	7	x	x
N#C[C@@H]1[C@H](c2ccccc2-c2ccccc2F)[C@@H](CO)N1C(=O)C1CCC1	x	x	x	x	x	-9	x	x
Nc1cccc(C(=O)OCC(=O)Nc2cccc3c2C(=O)c2ccccc2C3=O)c1	-5	26	-93	-2	15	9	x	x
CCN(CC)CCNC(=O)C1CCN(S(=O)(=O)c2c(C)noc2/C=C/c2ccccc2F)CC1	56*	25	2	-2	-1	2	24	x
COCC#Cc1cnc2c(c1)C(=O)N([C@@H](C)CO)C[C@@H](C)[C@H](CN(C)S(=O)(=O)c1ccccc1)O2	x	x	x	x	x	-3	x	x
CCOC(=O)CCS(=O)(=O)c1nc(-c2ccccc2)cc(C(F)(F)F)n1	100*	114*	86*	5	-77*	x	100*	51*
CCOC(=O)C(CC)(CC)C(=O)/C=C/c1ccc(Br)cc1	71*	75*	9	2	-15	35	39	66*
CC(NC(=O)/C(C#N)=C/c1ccco1)c1ccccc1 (stereo not drawn)	-21	1	3	10	-4	0	x	x
CC(C)CC#Cc1ccc2c(c1)O[C@@H](CN(C)C(=O)c1cccc(F)c1)[C@H](C)CN([C@@H](C)CO)S2(=O)=O	x	x	x	x	x	27	x	x
O=C(C[C@H]1C=C[C@H](NC(=O)C2CCOCC2)[C@H](CO)O1)Nc1nccs1	x	x	x	x	x	0	x	x
CN1CC2=Cc3ccccc3OC23Oc2ccccc2C=C3C1	59*	69*	-1	3	-4	x	25	x
